Experimental data published in PubChem BioAssay.
The source made the active and inactive calls. Unless noted, how the calls were made is not given here.

Tests used:
[1] = compounds binding Alexa647 anti-His antibody – biochemical, small-molecule microarray, 635 nm fluorescence, artefact control for SMM control protein annotation, primary screen (AID 1128); conditions: higher = more signal;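 further: score merges feature fluorescence with signal-to-noise for each printed compound spot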
[2] = system: Human papillomavirus type 1a E7 protein (residues 1-88); test: HPV1a E7 small-molecule binders, primary screen, biochemical, small-molecule microarray, residues 1-88, 635 nm (AID 1129); conditions: small-molecule microarray binding, fluorescence 635 nm; higher = more signal
[3] = biological target: Focal adhesion kinase 1 (Homo sapiens) (UniProt Q05397); test: PTK2 protein binding on printed compound slides – biochemical, small-molecule microarray, 635/667 nm fluorescence, BSA, DTT, primary screen (AID 1130); conditions: 635 nm fluorescence, higher = more signal;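 further: composite of spot emission at 667 nm and signal to noise over triplicate slides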
Sequence of Focal adhesion kinase 1 (Homo sapiens) (Q05397 whole entry, looked up): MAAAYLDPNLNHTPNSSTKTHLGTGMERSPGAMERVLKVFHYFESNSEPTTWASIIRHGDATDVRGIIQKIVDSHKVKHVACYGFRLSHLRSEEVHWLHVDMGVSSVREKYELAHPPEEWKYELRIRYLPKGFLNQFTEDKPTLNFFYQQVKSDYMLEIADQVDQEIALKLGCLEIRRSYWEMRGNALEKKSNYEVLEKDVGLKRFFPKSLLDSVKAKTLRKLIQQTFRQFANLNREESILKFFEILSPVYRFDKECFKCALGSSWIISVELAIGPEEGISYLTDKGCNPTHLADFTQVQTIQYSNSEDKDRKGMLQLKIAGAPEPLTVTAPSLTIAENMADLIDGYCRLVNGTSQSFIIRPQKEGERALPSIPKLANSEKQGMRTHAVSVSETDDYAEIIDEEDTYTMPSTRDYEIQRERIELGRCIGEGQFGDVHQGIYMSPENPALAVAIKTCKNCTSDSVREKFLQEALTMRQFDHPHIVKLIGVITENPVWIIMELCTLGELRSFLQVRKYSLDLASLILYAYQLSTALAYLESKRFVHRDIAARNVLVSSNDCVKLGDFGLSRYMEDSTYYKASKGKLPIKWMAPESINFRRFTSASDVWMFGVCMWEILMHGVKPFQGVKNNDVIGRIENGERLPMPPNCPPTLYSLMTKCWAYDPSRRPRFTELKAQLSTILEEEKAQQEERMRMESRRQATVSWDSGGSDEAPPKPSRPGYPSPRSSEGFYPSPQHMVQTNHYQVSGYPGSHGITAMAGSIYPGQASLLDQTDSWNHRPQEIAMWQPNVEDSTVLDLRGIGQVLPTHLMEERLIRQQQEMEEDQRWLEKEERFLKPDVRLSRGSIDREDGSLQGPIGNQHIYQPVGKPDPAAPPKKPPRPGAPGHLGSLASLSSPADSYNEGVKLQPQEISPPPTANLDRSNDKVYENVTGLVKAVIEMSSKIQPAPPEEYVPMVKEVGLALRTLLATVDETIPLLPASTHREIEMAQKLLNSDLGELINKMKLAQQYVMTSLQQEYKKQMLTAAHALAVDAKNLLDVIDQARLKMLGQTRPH

[4] = system: Fibrinogen (Alexa647-labelled); test: Alexa647-fibrinogen binding to printed small molecules – biochemical, small-molecule microarray, 635/667 nm fluorescence, artefact control for SMM control-protein annotation, profiling panel (AID 1131); conditions: fibrinogen-A647 binding fluorescence, higher = more signal;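 further: z-score merges 667 nm fluorescence with per-spot signal-to-noise over triplicate slides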
[5] = biological target: Follistatin (Homo sapiens) (UniProt P19883); test: FST protein binding to printed compounds – biochemical, small-molecule microarray, 635/667 nm fluorescence, primary screen (AID 1132); conditions: 635 nm fluorescence, higher = more signal
Sequence of Follistatin (Homo sapiens) (P19883 whole entry, looked up): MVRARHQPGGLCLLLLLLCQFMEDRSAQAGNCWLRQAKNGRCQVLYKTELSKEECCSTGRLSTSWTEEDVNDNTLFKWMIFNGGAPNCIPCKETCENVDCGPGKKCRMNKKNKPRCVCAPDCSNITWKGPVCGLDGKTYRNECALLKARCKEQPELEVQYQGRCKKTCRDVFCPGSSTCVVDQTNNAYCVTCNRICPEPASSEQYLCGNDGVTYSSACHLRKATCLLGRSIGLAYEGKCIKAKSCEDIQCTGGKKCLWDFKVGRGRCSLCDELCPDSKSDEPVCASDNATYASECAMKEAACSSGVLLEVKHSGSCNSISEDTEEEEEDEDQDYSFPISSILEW

[6] = biological target: Fibroblast growth factor 2 (Homo sapiens) (UniProt P09038); test: basic fibroblast growth factor binding to printed compounds – biochemical, small-molecule microarray, 635/667 nm fluorescence, primary screen (AID 1133); conditions: FGF2, fluorescence 635/667, higher = more signal
Sequence of Fibroblast growth factor 2 (Homo sapiens) (P09038 whole entry, looked up): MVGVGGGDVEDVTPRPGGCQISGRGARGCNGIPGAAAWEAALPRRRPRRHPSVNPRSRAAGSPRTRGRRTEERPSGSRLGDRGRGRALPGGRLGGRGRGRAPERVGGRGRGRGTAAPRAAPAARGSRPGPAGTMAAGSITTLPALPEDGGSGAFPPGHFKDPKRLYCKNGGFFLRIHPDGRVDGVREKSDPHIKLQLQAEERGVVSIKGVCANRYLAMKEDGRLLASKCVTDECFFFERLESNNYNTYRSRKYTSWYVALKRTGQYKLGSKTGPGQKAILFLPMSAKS

[7] = JC-1 mitochondrial potential readout, lung cancer cells – cell-based, A549, JC-1 fluorescence, basal, 24 h, 100 nL, profiling panel (AID 1138); conditions: higher = more signal;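 further: A549 lung adenocarcinoma cells under basal conditions with no added stimulus; test concentration not given here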
Lefty1 = Lefty1 protein binding to printed compounds – biochemical, small-molecule microarray, 635/667 nm fluorescence, primary screen (AID 1139); conditions: fluorescence 635/667, higher = more signal
[8] = system: wheat germ agglutinin (Triticum aestivum), Alexa647-labelled; test: Alexa647-WGA lectin binding to printed small molecules – biochemical, small-molecule microarray, 635/667 nm fluorescence, artefact control for SMM control-protein annotation, profiling panel (AID 1140); conditions: WGA-A647 binding, 635 nm fluorescence, higher = more signal;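 further: score merges 667 nm feature emission with signal to noise over triplicate slides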
[9] = biological target: Luciferin 4-monooxygenase (Photinus pyralis) (UniProt P08659); test: inhibition of purified Photinus pyralis luciferase – biochemical, luminescence, purified enzyme, 2006 set, primary screen (AID 1141); conditions: purified firefly luciferase, SteadyGlo luminescence, 30 min; higher = more signal, called active from +8 up or from −8 down;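 further: cell-free assay with purified firefly luciferase at 100 ng per well in PBS; test concentration not given here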
Sequence of Luciferin 4-monooxygenase (Photinus pyralis) (P08659 whole entry, looked up): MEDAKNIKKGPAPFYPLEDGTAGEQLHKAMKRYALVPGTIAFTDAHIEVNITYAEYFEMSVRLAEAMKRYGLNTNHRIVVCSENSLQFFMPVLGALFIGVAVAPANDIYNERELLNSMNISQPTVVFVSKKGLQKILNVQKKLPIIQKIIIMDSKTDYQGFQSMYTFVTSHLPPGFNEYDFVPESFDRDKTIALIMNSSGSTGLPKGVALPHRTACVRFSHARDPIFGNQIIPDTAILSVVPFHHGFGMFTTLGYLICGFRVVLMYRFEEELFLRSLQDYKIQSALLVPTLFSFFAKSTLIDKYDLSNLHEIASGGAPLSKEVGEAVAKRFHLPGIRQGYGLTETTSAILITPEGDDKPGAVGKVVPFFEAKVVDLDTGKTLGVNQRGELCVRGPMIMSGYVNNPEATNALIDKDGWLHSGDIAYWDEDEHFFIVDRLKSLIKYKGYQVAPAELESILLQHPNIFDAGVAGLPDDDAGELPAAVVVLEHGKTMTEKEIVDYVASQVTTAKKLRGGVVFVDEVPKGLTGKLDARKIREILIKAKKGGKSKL

[10] = system: Wnt5a (protein binding on small-molecule microarray); test: small molecules binding Wnt5a protein – biophysical, small-molecule microarray, 635/667 nm fluorescence, primary screen (AID 1142); conditions: 635 nm fluorescence, higher = more signal;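 further: fluorescence read at 667 nm with signal to noise per printed feature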
[11] = ATP-based viability of Huh7 replicon cells – cell-based, CellTiter-Glo luminescence, basal, 48 h, cytotoxicity control for HCV replication inhibitor project, primary screen (AID 1143); conditions: higher = more signal, called active from +8 up or from −8 down;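 further: Huh7 hepatoma cells carrying a hepatitis C replication reporter with no stimulus; test concentration not given here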
[12] = Pseudomonas biofilm growth suppression – PAO1 strain, BacTiter-Glo luminescence, LB-PBS, primary screen (AID 1144); conditions: P. aeruginosa PAO1 biofilm, 12 h, higher = more signal
[13] = basal CRE-LacZ reporter activity in PC12 – cell-based, unstimulated, primary screen (AID 1145); conditions: no forskolin, luminescence, 4.5 h, higher = more signal, called active from +8 up or from −8 down
[14] = forskolin-driven CRE-LacZ activity in PC12 – cell-based, CRE-LacZ reporter, forskolin-stimulated, primary screen (AID 1146); conditions: luminescence, 4.5 h, higher = more signal, called active from +8 up or from −8 down;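 further: PC12 cells with 6xCRE LacZ reporter stimulated by forskolin 10 µM; beta-galactosidase reporter signal reflecting CREB driven transcription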
[15] = biological target: Streptavidin (Streptomyces avidinii) (UniProt P22629); test: compounds binding control protein streptavidin – biophysical, small-molecule microarray, 635/667 nm fluorescence, artefact control for SMM compound annotation, primary screen (AID 1147); conditions: higher = more signal;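 further: signal reflects streptavidin binding to arrayed compounds as a control protein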
Sequence of Streptavidin (Streptomyces avidinii) (P22629 whole entry, looked up): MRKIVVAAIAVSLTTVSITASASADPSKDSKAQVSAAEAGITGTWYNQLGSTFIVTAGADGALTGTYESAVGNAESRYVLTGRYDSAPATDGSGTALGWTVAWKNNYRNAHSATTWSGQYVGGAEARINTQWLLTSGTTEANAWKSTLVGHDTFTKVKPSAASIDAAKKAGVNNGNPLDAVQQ

[16] = probe aInhba binding on compound microarray – biochemical, small-molecule microarray, 635/667 nm fluorescence, primary screen (AID 1148); conditions: higher = more signal;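 further: score merges 667nm spot fluorescence with signal-to-noise for antibody binding to printed compounds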
Torsin-1A (Homo sapiens) [17] = biological target: Torsin-1A (Homo sapiens) (UniProt O14656); test: TOR1A wild-type binding on microarray – cell lysate, small-molecule microarray, lysate, 635/667 nm, primary screen (AID 1149); conditions: COS7 hTOR1A-WT lysate, 635 nm fluorescence, higher = more signal
Sequence of Torsin-1A (Homo sapiens) (O14656 whole entry, looked up): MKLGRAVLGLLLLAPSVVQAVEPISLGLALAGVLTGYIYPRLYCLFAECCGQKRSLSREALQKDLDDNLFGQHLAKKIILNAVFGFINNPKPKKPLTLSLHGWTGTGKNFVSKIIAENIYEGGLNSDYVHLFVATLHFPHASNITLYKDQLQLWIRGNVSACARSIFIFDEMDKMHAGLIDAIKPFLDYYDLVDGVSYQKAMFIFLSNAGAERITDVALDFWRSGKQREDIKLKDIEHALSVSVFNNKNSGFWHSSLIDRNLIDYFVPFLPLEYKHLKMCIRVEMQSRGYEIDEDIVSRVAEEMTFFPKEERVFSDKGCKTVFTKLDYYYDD

Torsin-1A (Homo sapiens) [18] = biological target: Torsin-1A (Homo sapiens) (UniProt O14656); test: torsin A mutant lysate binding on microarrays – cell lysate, small-molecule microarray, COS7 lysate, 635/667 nm fluorescence, primary screen (AID 1150); conditions: COS7 hTOR1A mutant lysate, 635 nm fluorescence, higher = more signal;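 further: score pools 667 nm emission and signal to noise measuring lysate protein binding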
[19] = system: Sonic hedgehog protein (Shh); test: Sonic hedgehog microarray binding compounds – biochemical, small-molecule microarray, 635/667 nm fluorescence, primary screen (AID 1151); conditions: 635 nm fluorescence, higher = more signal;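 further: Shh protein binding to compounds spotted on small-molecule microarray slides; score combines spot fluorescence intensity with signal-to-noise across triplicate slides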

Compound | composite z-score [1] | composite z-score [2] | composite z-score [3] | composite z-score [4] | composite z-score [5] | composite z-score [6] | z-score [7] | composite z-score (Lefty1) | composite z-score [8] | z-score [9] | composite z-score [10] | z-score [11] | z-score [12] | z-score [13] | z-score [14] | composite z-score [15] | composite z-score [16] | composite z-score (Torsin-1A (Homo sapiens) [17]) | composite z-score (Torsin-1A (Homo sapiens) [18]) | composite z-score [19]
CC(C)CON=C1C[C@@H](O)[C@@H](O)[C@@H]2[C@@H]3C(=O)N(C[C@@H]4CCCO4)C(=O)[C@@H]3CC[C@H]12 | 0.361 | 0.625 | 0.0201 | 0.286 | 0.268 | 0.911 | -0.786 | 0.541 | 0.0098 | 1.01 (inactive) | -0.0313 | -1.36 (inactive) | 1.34 (inactive) | -1.02 (inactive) | -0.296 (inactive) | -0.23 | -0.128 | 0.0672 | 1.49 | 0.819
CC(CCN1CCc2nc(-c3ccccc3)c(-c3ccccc3)cc2C1)=NO[C@H](C)c1cn([C@@H]2COC[C@H]2O)nn1 | 0.124 | 0.915 | 0.0127 | 0.717 | 0.438 | 0.0208 | 1.17 | 0.712 | 0.224 | -0.475 (inactive) | 0.0025 | -0.615 (inactive) | -0.733 (inactive) | 0.983 (inactive) | -0.258 (inactive) | -0.384 | 0.0183 | 1.01 | 1.11 | 0.572
COC(=O)[C@H](C)NC(=O)CCC1CC(OC(=O)NCc2cccc3ccccc23)CC2(CCCC(COC(=O)NCC3CCCCC3)O2)O1 (stereo not given in full) | 0.876 | 1.22 | 0.234 | 0.986 | 0.591 | 1.4 | -0.25 | 1.09 | 0.487 | 0.925 (inactive) | 0.835 | -0.426 (inactive) | -0.803 (inactive) | 0.91 (inactive) | 1.76 (inactive) | 0.688 | 0.0543 | 1.02 | 1.05 | 1.43
C/C=C\[C@@H](NCc1ccccc1Br)[C@@H](O)Cc1ccccc1 | -0.13 | -0.469 | -0.119 | -0.641 | -0.604 | -1.4 | -1.4 | -0.972 | -0.819 | 0.979 (inactive) | -0.771 | -5.43 (inactive) | 0.541 (inactive) | 0.857 (inactive) | 0.567 (inactive) | -0.838 | -0.153 | 0.0908 | -0.27 | -1.3
C#C[C@@H](CC)O[Si](C#Cc1ccc(Oc2ccccc2)cc1)(C(C)C)C(C)C | 0.491 | 0.649 | -0.0378 | 0.15 | 0.395 | 0.307 | -1.81 | 0.63 | 0.299 | 0.0007 (inactive) | 0.142 | -0.533 (inactive) | 0.159 (inactive) | -0.738 (inactive) | 0.0319 (inactive) | -0.149 | -0.0736 | 0.293 | 0.321 | 0.486
CCCC[C@@H](O)C1=C(C)C[C@H]2C(=O)N(Cc3ccccc3)C(=O)[C@H]2[C@H]1CO | 0.314 | 0.0359 | -0.0945 | -0.0897 | 0.438 | 0.828 | 0.923 | 0.492 | -0.423 | -0.467 (inactive) | -0.0299 | -0.295 (inactive) | -0.665 (inactive) | 1.29 (inactive) | 0.342 (inactive) | -0.451 | -0.0986 | 0.149 | -0.21 | 0.572
CCCC[C@H]1OB(O)C[C@H]2C1=C(C)C[C@H]1C(=O)N(C)C(=O)[C@H]12 | -0.0755 | 0.739 | 0.248 | 0.615 | 0.931 | 1.31 | 0.445 | 0.794 | 0.556 | -0.769 (inactive) | 0.224 | 0.0813 (inactive) | -0.0729 (inactive) | -0.237 (inactive) | 1.23 (inactive) | -0.174 | -0.0221 | 0.697 | -0.102 | 0.948
CCc1cc2c(nc1CC)CCN(CCC(C)=NOC[C@@H](O)[C@H]1O[C@@H]3OC(C)(C)O[C@@H]3[C@H]1O)C2 | 0.29 | -0.0321 | -0.113 | 0.572 | 0.187 | 0.106 | 0.489 | 0.446 | 0.878 | -0.0353 (inactive) | 0.146 | 0.731 (inactive) | -0.319 (inactive) | 0.006 (inactive) | 0.347 (inactive) | 0.18 | -0.0216 | 0.3 | 0.101 | 0.528
C=CC[C@@H]1C=C[C@H](ON=C[C@@H](OC)[C@H](C)C=CCC(=O)OC)[C@@H](CO)O1 | -0.179 | 0.296 | 0.191 | -0.613 | 0.234 | 0.13 | -0.019 | 0.566 | -1.06 | 0.191 (inactive) | 0.313 | 0.669 (inactive) | 0.0583 (inactive) | -0.957 (inactive) | -0.385 (inactive) | -0.259 | 0.157 | 0.434 | 0.352 | 0.224
COc1cccc([C@@H]2Oc3ccc(Br)cc3C(=O)[C@H]2O)c1 | 0.26 | 0.615 | 0.586 | 0.946 | 0.453 | 0.267 | 1.08 | 0.732 | 0.282 | -3.5 (inactive) | 0.134 | -3.91 (inactive) | -0.591 (inactive) | 4.08 (inactive) | 0.136 (inactive) | 0.286 | -0.089 | 0.561 | 1.1 | 0.936
